Where “and” joins values, the source holds several entries; their conditions need not be identical. Equal values may be shown once. For part of these data: Measured potencies and affinities stand elsewhere.

Holding throughout (design): scale not given: direction of the effect not stated beside the values
For test [1], the target named is Protein translocase subunit SecA (Escherichia coli (strain K12)) (UniProt P10408). Nature of the test: Assay to Identify E. coli SecA ATPase Inhibitors. Type of test: functional. The note with it: 30 µM.
Protein translocase subunit SecA (Escherichia coli (strain K12)), sequence (P10408 whole entry): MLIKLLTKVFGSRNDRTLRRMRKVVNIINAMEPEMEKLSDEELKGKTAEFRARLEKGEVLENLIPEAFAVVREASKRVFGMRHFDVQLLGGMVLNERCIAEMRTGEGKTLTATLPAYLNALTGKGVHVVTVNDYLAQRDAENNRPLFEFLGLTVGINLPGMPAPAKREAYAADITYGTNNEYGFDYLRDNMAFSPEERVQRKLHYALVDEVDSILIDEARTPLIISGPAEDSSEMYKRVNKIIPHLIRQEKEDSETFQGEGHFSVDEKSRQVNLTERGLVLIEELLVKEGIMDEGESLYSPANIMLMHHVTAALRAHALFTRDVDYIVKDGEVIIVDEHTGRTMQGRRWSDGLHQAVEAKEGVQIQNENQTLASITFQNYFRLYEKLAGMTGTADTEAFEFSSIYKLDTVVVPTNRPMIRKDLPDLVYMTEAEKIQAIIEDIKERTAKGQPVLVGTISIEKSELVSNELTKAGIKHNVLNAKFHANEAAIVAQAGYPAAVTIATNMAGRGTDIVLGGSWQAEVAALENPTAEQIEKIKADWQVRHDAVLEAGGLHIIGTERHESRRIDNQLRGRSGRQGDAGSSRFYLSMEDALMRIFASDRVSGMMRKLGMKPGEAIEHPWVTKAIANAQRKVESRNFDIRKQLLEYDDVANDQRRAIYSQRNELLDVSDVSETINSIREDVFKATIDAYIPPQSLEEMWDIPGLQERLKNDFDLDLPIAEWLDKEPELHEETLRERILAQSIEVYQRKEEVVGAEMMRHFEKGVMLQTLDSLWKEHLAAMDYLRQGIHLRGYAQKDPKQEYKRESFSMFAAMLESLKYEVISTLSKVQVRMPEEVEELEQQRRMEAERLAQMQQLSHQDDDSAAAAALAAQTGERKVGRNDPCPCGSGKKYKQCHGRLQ
For test [2], the target named is T1, Ubiquitin-activating enzyme e1, putative (Leishmania donovani (strain BPK282A1)) (UniProt E9BSI1).
T1 sequence (whole entry): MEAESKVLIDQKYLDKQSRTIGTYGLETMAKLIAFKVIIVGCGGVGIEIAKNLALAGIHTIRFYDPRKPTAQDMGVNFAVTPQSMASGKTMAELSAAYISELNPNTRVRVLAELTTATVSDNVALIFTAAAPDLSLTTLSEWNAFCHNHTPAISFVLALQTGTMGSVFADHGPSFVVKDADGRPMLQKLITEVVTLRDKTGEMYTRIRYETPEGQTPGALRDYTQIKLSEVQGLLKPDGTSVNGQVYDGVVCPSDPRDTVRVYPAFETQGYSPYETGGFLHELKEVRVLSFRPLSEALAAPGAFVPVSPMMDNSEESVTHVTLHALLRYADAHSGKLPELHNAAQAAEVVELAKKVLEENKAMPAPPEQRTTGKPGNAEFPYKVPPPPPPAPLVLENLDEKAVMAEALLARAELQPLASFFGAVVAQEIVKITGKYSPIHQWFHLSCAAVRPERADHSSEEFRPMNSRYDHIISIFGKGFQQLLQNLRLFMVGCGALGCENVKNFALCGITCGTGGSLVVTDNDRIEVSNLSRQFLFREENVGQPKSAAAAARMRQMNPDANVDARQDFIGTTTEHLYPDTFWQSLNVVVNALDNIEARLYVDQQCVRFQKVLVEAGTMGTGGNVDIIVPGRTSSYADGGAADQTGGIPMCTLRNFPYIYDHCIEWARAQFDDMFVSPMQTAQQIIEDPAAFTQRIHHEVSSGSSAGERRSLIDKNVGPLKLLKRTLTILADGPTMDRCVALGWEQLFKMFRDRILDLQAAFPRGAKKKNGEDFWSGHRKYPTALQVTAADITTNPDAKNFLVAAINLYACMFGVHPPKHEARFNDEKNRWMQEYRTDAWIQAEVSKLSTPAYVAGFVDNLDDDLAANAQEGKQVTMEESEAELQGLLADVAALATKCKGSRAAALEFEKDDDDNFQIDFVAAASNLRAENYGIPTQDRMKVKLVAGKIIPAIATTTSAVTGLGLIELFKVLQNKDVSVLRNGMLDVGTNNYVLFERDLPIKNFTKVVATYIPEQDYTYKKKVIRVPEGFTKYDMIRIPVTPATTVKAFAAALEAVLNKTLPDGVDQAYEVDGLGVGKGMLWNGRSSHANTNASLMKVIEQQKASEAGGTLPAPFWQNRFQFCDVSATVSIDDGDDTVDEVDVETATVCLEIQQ
In words: Leishmania donovani Ubiquitin Activating Enzyme (LdE1). The test is classed as functional. Conditions: 30 µM.

Test [3] concerns the target AMP-activated protein kinase, AMPK (Homo sapiens) (UniProt P54646+O43741+P54619+Q9UGJ0+Q9Y478+Q13131+Q9UGI9). In words: AMP-dependent Kinase enzyme assay. An in vitro enzyme assay that detects ADP turnover that is directly proportional to AMPK activity. This uses naive AMPK that is activated during the assay with MK-8722. The test is classed as functional. The note with it: 30 µM.

The target in test [4] is Sialic acid-binding Ig-like lectin 9 (Homo sapiens) (UniProt Q9Y336). In words: Hs-Siglec9 ALPHAscreen SOP 20170721. The note with it: 10 µM. For orientation: Bead proximity is the source of the signal in Alpha formats.
Sialic acid-binding Ig-like lectin 9 (Homo sapiens), sequence (Q9Y336 whole entry): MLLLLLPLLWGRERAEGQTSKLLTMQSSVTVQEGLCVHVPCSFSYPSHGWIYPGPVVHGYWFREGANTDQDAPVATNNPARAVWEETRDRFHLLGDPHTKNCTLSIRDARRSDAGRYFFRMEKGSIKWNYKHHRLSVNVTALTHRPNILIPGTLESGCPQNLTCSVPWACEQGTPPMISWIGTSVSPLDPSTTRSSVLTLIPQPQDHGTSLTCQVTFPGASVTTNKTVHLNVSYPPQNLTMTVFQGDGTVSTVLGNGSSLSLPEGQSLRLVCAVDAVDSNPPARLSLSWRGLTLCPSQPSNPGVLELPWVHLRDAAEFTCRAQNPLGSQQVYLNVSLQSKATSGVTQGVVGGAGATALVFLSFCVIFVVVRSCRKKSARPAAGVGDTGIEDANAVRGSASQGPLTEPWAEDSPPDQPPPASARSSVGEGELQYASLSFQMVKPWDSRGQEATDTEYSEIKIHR
The next test relates to Trypanosoma cruzi. In words: Trypanosoma cruzi phosphomannomutase and mannose-1-phosphate guanylyltransferase assay. The note with it: 10 µM. The test is classed as functional.
The target of test [5] is T2, Arginase-2, mitochondrial (Homo sapiens) (UniProt P78540).
T2 sequence (whole entry): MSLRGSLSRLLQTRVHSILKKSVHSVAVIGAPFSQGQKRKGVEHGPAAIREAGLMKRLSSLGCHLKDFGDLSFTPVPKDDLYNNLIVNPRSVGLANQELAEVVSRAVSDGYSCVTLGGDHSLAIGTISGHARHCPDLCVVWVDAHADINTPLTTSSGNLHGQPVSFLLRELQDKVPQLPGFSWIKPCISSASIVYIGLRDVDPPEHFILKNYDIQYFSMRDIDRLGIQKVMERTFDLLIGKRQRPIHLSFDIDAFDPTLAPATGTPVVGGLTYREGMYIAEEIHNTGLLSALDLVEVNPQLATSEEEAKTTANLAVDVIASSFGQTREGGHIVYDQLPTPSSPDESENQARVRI
In words: in vitro enzyme assay to detect the production of urea directly proportional to the activity of Arginase II. Further: in the data most compounds retested in dose-response had high values. Type of test: functional. The note with it: 33.3 µM.

The target of test [6] is T3, Proteasome subunit beta (Trypanosoma cruzi) (UniProt O96673).
T3 sequence (whole entry): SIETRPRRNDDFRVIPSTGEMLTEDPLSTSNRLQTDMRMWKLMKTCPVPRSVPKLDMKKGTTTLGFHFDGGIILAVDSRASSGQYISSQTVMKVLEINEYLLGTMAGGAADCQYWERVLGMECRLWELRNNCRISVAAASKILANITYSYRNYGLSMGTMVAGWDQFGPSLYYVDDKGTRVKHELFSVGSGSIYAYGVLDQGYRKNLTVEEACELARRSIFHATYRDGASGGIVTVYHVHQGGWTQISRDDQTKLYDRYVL
In words: Trypanosoma cruzi proteasome chymotrypsin-like activity (TcProtChymo) assay. Further: in the data most compounds retested in dose-response had high values. Type of test: functional. The note with it: 9.37 µM.

For the next test, the species on record is Homo sapiens. In words: To identify inhibition of the IFN signalling (Jak-Stat) pathway via expression of an eGFP reporter gene under the control of an IFN-stimulated response element (ISRE) containing MxA promoter. Type of test: functional. Conditions: 30 µM.
The target of test [7] is T4, Tyrosyl-tRNA synthetase, putative (Trypanosoma cruzi (strain CL Brener)) (UniProt Q4DSP6).
T4 sequence (whole entry): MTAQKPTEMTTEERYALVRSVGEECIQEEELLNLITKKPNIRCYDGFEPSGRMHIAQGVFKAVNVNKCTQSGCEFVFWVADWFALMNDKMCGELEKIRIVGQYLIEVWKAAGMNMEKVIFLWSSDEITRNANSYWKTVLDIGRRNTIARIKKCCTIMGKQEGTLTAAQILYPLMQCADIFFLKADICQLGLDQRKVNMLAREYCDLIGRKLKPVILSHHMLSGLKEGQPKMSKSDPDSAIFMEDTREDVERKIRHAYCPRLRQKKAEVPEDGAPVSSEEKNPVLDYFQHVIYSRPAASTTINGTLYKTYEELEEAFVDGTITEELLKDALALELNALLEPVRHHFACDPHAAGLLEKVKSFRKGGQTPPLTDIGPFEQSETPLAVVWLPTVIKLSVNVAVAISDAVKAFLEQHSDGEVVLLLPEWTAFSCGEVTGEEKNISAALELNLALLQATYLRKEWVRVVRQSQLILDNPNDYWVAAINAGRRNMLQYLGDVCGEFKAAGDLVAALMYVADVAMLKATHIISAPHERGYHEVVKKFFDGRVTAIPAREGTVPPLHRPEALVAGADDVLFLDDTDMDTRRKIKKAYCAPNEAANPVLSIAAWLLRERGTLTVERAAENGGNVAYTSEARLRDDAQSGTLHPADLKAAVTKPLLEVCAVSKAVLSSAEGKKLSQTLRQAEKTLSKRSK
In words: Trypanosoma cruzi tyrosyl tRNA synthetase (TcYRS) _High Tyrosine SOP. Further: in the data most compounds retested in dose-response had high values. The test is classed as functional. Conditions: 30 µM.

Test [8] addresses T4, Tyrosyl-tRNA synthetase, putative (Trypanosoma cruzi (strain CL Brener)). Nature of the test: Trypanosoma cruzi tyrosyl tRNA synthetase (TcYRS) SOP. Type of test: functional. The note with it: 30 µM.
Test [9] concerns the target Chromo domain-containing protein 1 (Saccharomyces cerevisiae (strain ATCC 204508 / S288c) (Baker's yeast)) (UniProt P32657). Nature of the test: ScCHD-1 Enzyme Inhibition Assay. Further: in the data most compounds retested in dose-response had high values. The test is classed as functional. Conditions: 30 µM.
The next test deals with N/A. In words: Trypanosoma cruzi proteasome luciferase counter-screen. Type of test: functional. Conditions: 9.37 µM.

Chromo domain-containing protein 1 (Saccharomyces cerevisiae (strain ATCC 204508 / S288c) (Baker's yeast)), sequence (P32657 whole entry, the tested form may be a part): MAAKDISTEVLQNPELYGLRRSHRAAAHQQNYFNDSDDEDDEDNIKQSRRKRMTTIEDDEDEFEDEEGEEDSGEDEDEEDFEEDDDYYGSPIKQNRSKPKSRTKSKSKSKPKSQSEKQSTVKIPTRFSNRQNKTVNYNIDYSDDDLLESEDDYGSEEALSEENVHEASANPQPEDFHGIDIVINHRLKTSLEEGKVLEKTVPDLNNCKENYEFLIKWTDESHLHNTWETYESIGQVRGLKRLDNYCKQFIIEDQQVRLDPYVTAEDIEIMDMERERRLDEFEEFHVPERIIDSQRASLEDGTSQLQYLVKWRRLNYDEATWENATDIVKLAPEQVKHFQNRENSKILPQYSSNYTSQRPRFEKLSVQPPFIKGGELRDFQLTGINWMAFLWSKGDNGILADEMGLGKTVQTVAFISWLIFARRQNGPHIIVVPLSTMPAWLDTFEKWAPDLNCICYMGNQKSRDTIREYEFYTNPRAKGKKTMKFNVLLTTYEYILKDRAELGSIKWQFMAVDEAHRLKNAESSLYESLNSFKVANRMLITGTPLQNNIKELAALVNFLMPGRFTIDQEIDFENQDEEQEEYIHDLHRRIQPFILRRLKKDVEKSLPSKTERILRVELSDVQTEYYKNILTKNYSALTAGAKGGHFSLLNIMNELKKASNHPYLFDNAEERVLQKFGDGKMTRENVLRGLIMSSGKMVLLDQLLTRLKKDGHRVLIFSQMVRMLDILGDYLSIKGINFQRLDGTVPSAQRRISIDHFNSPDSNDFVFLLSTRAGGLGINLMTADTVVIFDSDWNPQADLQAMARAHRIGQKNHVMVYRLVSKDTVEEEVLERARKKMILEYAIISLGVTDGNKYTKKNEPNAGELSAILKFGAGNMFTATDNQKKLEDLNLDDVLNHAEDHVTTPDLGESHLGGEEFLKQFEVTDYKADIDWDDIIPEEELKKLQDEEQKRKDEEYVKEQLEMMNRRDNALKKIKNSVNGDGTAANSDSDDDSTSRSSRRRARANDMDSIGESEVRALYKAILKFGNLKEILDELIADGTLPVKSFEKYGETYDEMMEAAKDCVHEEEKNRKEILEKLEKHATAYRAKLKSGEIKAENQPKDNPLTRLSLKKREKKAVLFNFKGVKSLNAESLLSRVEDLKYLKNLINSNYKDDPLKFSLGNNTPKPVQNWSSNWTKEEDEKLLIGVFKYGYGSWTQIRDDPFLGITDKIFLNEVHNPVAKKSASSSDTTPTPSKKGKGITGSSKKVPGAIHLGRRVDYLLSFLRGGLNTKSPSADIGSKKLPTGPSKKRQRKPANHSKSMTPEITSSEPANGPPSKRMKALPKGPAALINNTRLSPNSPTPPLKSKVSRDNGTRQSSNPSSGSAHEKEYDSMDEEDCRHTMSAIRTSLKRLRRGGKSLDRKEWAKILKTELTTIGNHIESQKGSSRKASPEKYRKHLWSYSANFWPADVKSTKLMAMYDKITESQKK

For `Cc1cn(-c2ccccc2)nc1NS(=O)(=O)c1cc(C(=O)O)cs1`, the Percent Effect is -9.57% in [1]; -5.48% in test [2]; -4.37% in test [3]; 14.1% in test [4]; -2.15% in the test on Trypanosoma cruzi; -0.455% in test [5]. Moreover, the Percent Effect in test [6] is 11.9%; in the test filed under Homo sapiens, 6.83%; in [7] it was -8.6%; in test [8] it was -12.5%; in test [9], -5.44%.

With `NC(=O)Cc1ccc(NC(=O)C2CCOCC2)cc1`, the Percent Effect in test [1] is -3.03%; in test [2] it was 10.8%; in test [3], -5.71%; in test [4], -1.1%; in the test with Trypanosoma cruzi, -7.52%; in [5], 2.03%. Moreover, the Percent Effect was 11.5% in test [6]; 19.3% in the test listed under Homo sapiens; 5.94% in test [7]; 15.8% in test [8]; -1.7% in test [9].

Take `C[C@H]1C[C@@H]2CCN(C(=O)c3cccn3C)C[C@H]2O1`: the Percent Effect in [1] is -0.284%; in test [2], 10.8%; in test [3], 2.27%; in test [4], -5.58%; in the test on Trypanosoma cruzi it was -8.89%; in test [5], 6.69%. For the same compound, the Percent Effect in [6] was 17.5%; in the test listed under Homo sapiens, 3.63%; in test [7], -1.08%; in test [8], 5.13%; in test [9], -0.358%.

For the compound `COCCN(C)CCN1CC2(CCN(C(=O)C3CCOC3)CC2)OC1=O` (stereo unspecified), the Percent Effect was -4.65% in test [1]; 18.2% in test [2]; 9.58% in [3]; 7.65% in test [4]; 5.21% in the test on Trypanosoma cruzi; -12.4% in [5]. The Percent Effect was 23.1% in [6]; 6.21% in the test listed under Homo sapiens; 7.53% in [7]; 18.5% in test [8]; -7.01% in test [9].

For `CN(C)CCOCC1CN(CC2CCOCC2)Cc2nnn(C)c21` (stereo unspecified), the Percent Effect was -5.87% in [1]; 10.8% in test [2]; 1.42% in [3]; -2.51% in test [4]; -5.96% in the test with Trypanosoma cruzi; 1.24% in test [5]. Moreover, the Percent Effect in test [6] was 8.67%; in the test listed under Homo sapiens it was 17%; in test [7], 5.38%; in [8] it was 11.1%; in test [9], -4.9%.

`CC(C)C(=O)NCc1cccc(N2CCCCC2=O)c1`: the Percent Effect in [1] was -6.2%; in [2] it was 18.2%; in test [3] it was -3.27%; in [4] it was -10.4%; in the test on Trypanosoma cruzi, 5.78%; in test [5], 1.05%. Further, the Percent Effect in test [6] was 11.7%; in the test filed under Homo sapiens, 0.702%; in [7], 3.81%; in test [8], 21.2%; in [9], -12.3%.

As to `CN(C)C(=O)Cc1nc(CN2CCn3c(nnc3C3CC3)C2)cs1`, the Percent Effect in test [1] is -3.93%; in test [2], 16.2%; in [3], 2.91%; in [4] it was 3.53%; with Trypanosoma cruzi, 2.14%; in [5], -2.4%. Also, the Percent Effect in test [6] was 10.8%; in the test listed under Homo sapiens, 7.25%; in [7], 5.94%; in [8] it was 15.8%; in test [9], -2.27%.

Take `Cc1cccc(-c2noc(CN3CCC(N4CCNC4=O)CC3)n2)c1`: the Percent Effect is -6.31% in test [1]; 13% in test [2]; 4.11% in [3]; 4.47% in test [4]; 0.374% in the test on Trypanosoma cruzi; -1.78% in test [5]. Also, the Percent Effect is -2.2% in test [6]; 21.5% in the test filed under Homo sapiens; 7.77% in [7]; 12.2% in test [8]; -3.52% in test [9].

Consider `Cc1ccc(CC2CCCN2CC(=O)NCc2ccccn2)cc1` (stereo unspecified), for which the Percent Effect was -7.47% in test [1]; -5.26% in test [2]; -11.2% in test [3]; 3.27% in [4]; -1.66% in the test on Trypanosoma cruzi; 2.37% in test [5]. Moreover, the Percent Effect in [6] is 8.53%; in the test filed under Homo sapiens it was -4.78%; in [7], 7.45%; in test [8], 13%; in test [9] it was -2.14%.

For `c1cc(OCc2ccc3c(c2)OCCO3)ccc1CNC1CC1`, the Percent Effect in test [1] was 5.92%; in [2] it was 0%; in [3], 13.6%; in test [4], -13.3%; in the test on Trypanosoma cruzi, -7.3%; in test [5] it was -5.92%. The Percent Effect in [6] is 91.2% and 90% and 88.4%; in the test with N/A, 63.7% and 65.3%; in the test filed under Homo sapiens it was 23%; in test [7], -2.13%; in [8], 5.2%; in test [9], -5.94%.

The values above are taken from ChEMBL document CHEMBL3988442, “University of Dundee, Small-Polar-MMV Screening Library” (2021).
